Results filed as inconclusive are left out. Where a call stands in place of a potency, no number is given. Calls of active or inactive are those of the source. Calls come from the whole dose curve; as a rule, active = well fitted curve in the direction sought with a large enough effect; inconclusive = small, poorly fitted or top-dose-only effect, or another doubt; inactive = no such curve, though single readings can be large; an effect the other way counts as inactive or inconclusive. *1 amine or outer side, *2 acyl side, *3 side chain or, on linkers, in order; H or OH if unused. Where a SMILES comes first, the peptide text is derived from it. [ ]: non-standard residue; d: D form. X13 = O=C(C(CC(O)CO)O[*:1])[*:2]; NMeV = CN[CH](C(=O)O)C(C)C; NMeA = CN[CH](C)C(=O)O; βAla = NCCC(=O)O
Assays:
[1] = target: Glutathione peroxidase 1 (Homo sapiens) (UniProt P07203); assay: Primary qHTS Assay for Inhibitors of Recombinant Selenoprotein Glutathione Peroxidase 1 (GPX1) (AID 1845191); note: nearly all actives have a fitted effect of over 65% in size
Chain of Glutathione peroxidase 1 (Homo sapiens) (P07203 whole entry, looked up): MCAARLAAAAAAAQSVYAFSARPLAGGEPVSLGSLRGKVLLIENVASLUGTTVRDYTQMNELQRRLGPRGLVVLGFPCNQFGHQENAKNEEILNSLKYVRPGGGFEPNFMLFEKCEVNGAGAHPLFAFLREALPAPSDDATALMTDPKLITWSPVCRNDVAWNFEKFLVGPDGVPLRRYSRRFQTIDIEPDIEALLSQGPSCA
Method in brief: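 GR-coupled assay: compounds preincubated 30 min at room temperature with GPX1, then reaction started with CHP; final 10 nM GPX1, 1 mM GSH, 0.5 mM CHP, 0.5 mM NADPH, 100 nM GR, 0.01% BSA, pH 7.5 Tris buffer. NADPH fluorescence (340/450 nm) read at 0 and 15 min.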

[2] = target: Phospholipid hydroperoxide glutathione peroxidase GPX4 (Homo sapiens) (UniProt P36969); assay: Primary qHTS Assay for Inhibitors of Recombinant Selenoprotein Glutathione Peroxidase 4 (GPX4) (AID 1845192); note: nearly all actives have a fitted effect of over 65% in size
Chain of Phospholipid hydroperoxide glutathione peroxidase GPX4 (Homo sapiens) (P36969 whole entry, looked up): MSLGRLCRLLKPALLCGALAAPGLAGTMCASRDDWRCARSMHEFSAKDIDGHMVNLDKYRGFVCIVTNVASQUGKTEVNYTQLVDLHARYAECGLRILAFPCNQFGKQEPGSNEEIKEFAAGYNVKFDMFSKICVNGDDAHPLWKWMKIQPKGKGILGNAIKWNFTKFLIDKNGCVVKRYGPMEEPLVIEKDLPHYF
Method in brief: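 GR-coupled assay: recombinant GPX4 preincubated 30 min with compound at room temperature; final 200 nM GPX4, 1 mM GSH, 0.5 mM cumene hydroperoxide, 0.5 mM NADPH, 100 nM GR, 0.01% BSA, pH 7.5 Tris. NADPH fluorescence (340/450 nm) read at 0 and 15 min.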

[3] = target: Luciferin 4-monooxygenase (Photinus pyralis) (UniProt P08659); assay: Primary firefly luciferase (FLuc) qHTS assay for identification of artifact compounds. (AID 1845220); note: nearly all actives have a fitted effect of over 60% in size
Method in brief: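 Enzymatic FLuc inhibition assay: compounds pre-exposed to luciferin/ATP (10 uM each) for 15 min, then purified P. pyralis enzyme at 10 nM added. Read-out: luminescence at 5 min.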

[4] = Primary fluorescence-based thiol-reactive (MSTI) qHTS assay for identification of artifact compounds. (AID 1845221); note: nearly all actives have a fitted effect of over 65% in size; note: potency is the fitted concentration of half-maximal effect
Method in brief: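 MSTI probe at 4 uM final in 2% DMSO/PBS pH 7.4; compounds, 1 h at room temperature in dark. Fluorescence Ex/Em 525/598 nm, normalised to Acetyl-MSTI and MSTI, fitted to 4-parameter Hill.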

SMILES	Potency [1]	Potency [2]	Potency [3]	Potency [4]
C=C1CCC2C(C)(C(=O)O)CCCC2(C)C1CC/C(C)=C\CO (stereo not drawn)	inactive	inactive	inactive	inactive
COc1c(-c2ccc(O)cc2)cc(OC)c2c1oc1cc(O)c(OC3OC(CO)C(O)C3O)cc12 (stereo not drawn)	inactive	inactive		4.62 µM (active)
CCC(C)C1NC(=O)C2CCCN2C(=O)C(CC(O)CO)OC(=O)CCNC(=O)C(C)N(C)C(=O)C(C(C)C)N(C)C1=O (stereo not drawn) (cyclo([X13]PI[NMeV][NMeA][βAla]); configuration not given here)	inactive	inactive	inactive	inactive
C[C@@H]1[C@H](O)[C@@H]2OC(=O)C3=C2[C@H](CCC3)[C@@]12C[C@@H](c1ccoc1)OC2=O	inactive	inactive		inactive
CC(=O)O[C@@H]1[C@@H](O)[C@H](C)O[C@@H](O[C@H]2[C@@H]3C=CO[C@@H](O[C@@H]4O[C@H](CO)[C@@H](O)[C@H](O)[C@H]4OC(C)=O)[C@@H]3[C@@]3(CO)O[C@@H]23)[C@@H]1OC(=O)/C=C/c1ccc(O)cc1	inactive	inactive	inactive	6.3 µM (active)
CC(NC(=O)[C@H](Cc1ccccc1)NC(=O)OCc1ccccc1)C(=O)CF (stereo partly drawn)	inactive	inactive		inactive
CC(=O)O[C@H]1[C@H](OC(=O)C(C)C)[C@]2(C)OC3(CC[C@]2(C)[C@H]2CCC[C@]4(CO4)[C@]12C)COC(=O)C3 (stereo partly drawn)	inactive	inactive		inactive
N=C(N)c1ccc2nc(-c3cc(CC(=O)NC(CC(=O)O)C(=O)O)cc(-c4cc(S(N)(=O)=O)ccc4O)c3O)[nH]c2c1 (stereo not drawn)	inactive	inactive		2.12 µM (active)
COC(=O)C(Cc1ccccc1)NC(=O)c1ccccc1 (stereo not drawn)	inactive	inactive		inactive
O=C(O)C1(c2ccc(-c3ccc(Cl)c(Cl)c3)c(F)c2)CC1	inactive	inactive		inactive
CC(C)CC(=O)OC[C@@]1(O)C[C@@]23CC[C@H]4[C@@](C)(CCC[C@@]4(C)C(=O)O)[C@@H]2CC[C@@H]1C3	inactive	inactive		inactive
C=Cc1ccc(O[C@@H]2O[C@H](CO[C@@H]3O[C@@H](C)[C@H](O)[C@@H](O)[C@H]3O)[C@@H](O)[C@H](O)[C@H]2O)cc1	inactive	inactive	inactive	11.6 µM (active)
CC(C(=O)Nc1cc(C#N)ccc1CCCC(=O)O)c1ccc(F)c2ccccc12 (stereo not drawn)	inactive	inactive		inactive
CSCC1OC(n2cnc3c(=O)[nH]cnc32)C(O)C1O (stereo not drawn)	inactive	inactive	inactive	inactive
CC(=O)OCC1=C[C@@H]2OC(=O)C3=CO[C@@H](O[C@@H]4O[C@H](CO)[C@@H](O)[C@H](O)[C@H]4O)[C@H]1[C@@H]32	inactive	inactive	inactive	inactive
COc1cc(/C=C/C(=O)OC[C@H]2O[C@@H](OC3CC(C)=C(C(=O)O)C(C)(C)C3)[C@H](O)[C@@H](O)[C@@H]2O)cc(OC)c1O (stereo partly drawn)	inactive	inactive		3.27 µM (active)
COC(=O)C[C@H]1C(C)(C)[C@H](OC(=O)C(C)C)C2CC3=C4CC(=O)O[C@@H](c5ccoc5)[C@]4(C)CCC3[C@@]1(C)C2=O (stereo partly drawn)	inactive	inactive	inactive	inactive

Reference: PubChem BioAssay (NCATS)
